# From PubChem
# An excerpt weighted towards active compounds, which were near 19% of everything screened.
# DT40 TDP1 no CPT: qHTS for Inhibitors of human tyrosyl-DNA phosphodiesterase 1 (TDP1): qHTS in cells in absence of CPT. DT40 Tdp1-/- hTDP1 cells, no CPT, ATP luminescence, 48 h. Potency, µM (highest dose often 46.2 µM), for the others: at the top dose activity change, negative = growth inhibition, most hits filed as inhibitors. 15% of 420,000 active. AID 686978, 2013; note: potency is the fitted concentration of half-maximal effect; nearly all actives have a fitted effect of over 55% in size
#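 Compound effects on proliferation are scored in DT40 Tdp1-/-;hTDP1 cells in the absence of CPT. ATP levels (CellTiter-Glo luminescence) are recorded after a ≥48 hr, 37 °C incubation.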
# HT1080-NT tox: kills 2HG-producing HT-1080-NT fibrosarcoma cells; HT-1080-NT fibrosarcoma viability, CellTiter-Glo ATP luminescence, 48 h; Potency, µM (highest dose often 46.1 µM), inactives show top-dose activity, negative = less viability, actives largely listed as cytotoxic; 1.6% of 360,000 active;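 note: NT is the 2HG producing partner of a matched IDH1 knockdown line; potency is the fitted concentration of half-maximal effect; 0% = DMSO-treated cells and -100% = media-only wells without cells; nearly all actives have a fitted effect of over 55% in size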
#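 HT-1080-NT fibrosarcoma cells (2HG-overproducing), 750 cells/well in RPMI with 5% FBS, dosed after 2 h and incubated 48 h at 37C. CellTiter-Glo luminescence normalized to DMSO and no-cell wells; concentration-response curves fitted and classed.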
# HT1080 IDH1KD tx: HT-1080 IDH1 knockdown cell toxicity (counter line). HT-1080 IDH1 knockdown viability, ATP luminescence, 48 h. Potency, µM (titrated, usually from 46.1 µM), without a hit: at the top dose activity, negative = toxicity, actives largely listed as cytotoxic. 2% of 360,000 active. AID 686971;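 note: potency is the fitted concentration of half-maximal effect; 0% = DMSO wells and -100% = cell-free medium wells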
#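 Cytotoxicity counter-line: IDH1KD HT-1080, 48 h, CellTiter-Glo. Curves classed by r2, magnitude and activity.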
# IL-1B inflam inh: blocks inflammasome-driven IL-1 beta release; THP-1 LPS/ATP IL-1B secretion, AlphaLISA, 16 h; hits give low values; activity change, % at 57.5 µM; 4.7% of 360,000 active; AID 743279; in the data active = activity change below about -50%; inconclusive = mostly about -30% to -49%
#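 Secreted IL-1B measured by AlphaLISA bead assay after 16 h compound exposure of THP-1 cells; compounds (final up to 57.5 uM) added 1 h before LPS (250 ng/mL) and ATP (1.25 mM) stimulation; lower signal means less secretion.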
# ELG1 DNA repair: blocks ELG1-dependent DNA repair in HEK293T cells; 2.3% of 330,000 active; HEK293T ELG1-luciferase reporter, luminescence, 16 h; DNA damage induced by 5-fluorouridine; AID 504467; Potency, µM (highest dose often 46.1 µM), inactives show at the top dose activity change, negative = inhibition, hits mostly inhibitors; note: potency is the fitted concentration of half-maximal effect; nearly all actives have a fitted effect of over 55% in size
#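 Cells (2,000 per well) received 5-fluorouridine plus test compound or DMSO and were incubated 16 hr at 37 °C, 5% CO2. Luciferase activity was read by luminescence 30 min after ONE-Glo addition; signal suppression marked inhibition of damage-induced ELG1 function.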
# TDP1 cell CPT: DT40-hTDP1 cell growth loss with CPT. 12% of 420,000 active. AID 686979. chicken DT40 Tdp1-/-;hTDP1 cells + 20 nM CPT, ATP luminescence, 48 h. Potency, µM (doses to about 46.2 µM), inactives show at the top dose activity change, negative = growth inhibition, usual class: inhibitors; note: potency is the fitted concentration of half-maximal effect; nearly all actives have a fitted effect of over 55% in size
#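 Chicken DT40 Tdp1-/- cells stably complemented with human TDP1 were seeded at 400 cells/well in medium containing 20 nM camptothecin, exposed to pin-transferred compounds, and grown at 37 °C for at least 48 hr. Viability was read as ATP luminescence.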
# Numbers without * were called inactive; ? = inconclusive; · = not tested or not shown; [ ] = dose if it differs, or a comment. Unless noted, calls come from the whole dose curve; as a rule, active = well fitted curve in the direction sought with a large enough effect; inconclusive = small, poorly fitted or top-dose-only effect, or another doubt; inactive = no such curve, though single readings can be large; an effect the other way counts as inactive or inconclusive. Unless noted, % is set by controls: 0 for no effect and ±100 for the full control effect.
SMILES,DT40 TDP1 no CPT,HT1080-NT tox,HT1080 IDH1KD tx,IL-1B inflam inh,ELG1 DNA repair,TDP1 cell CPT
CCOc1cccc(C2C=C(c3ccc4c(c3)OCO4)NC(c3cccc(Br)c3)N2)c1O (configuration not stated),10µM*,·,·,·,·,10µM*
Nc1c(C(=O)NCCN2CCOCC2)c2nc3ccccc3nc2n1-c1ccccc1,16µM*,-2%,-1%,-52*,?,?
CCCCN1CN(Cc2ccccc2)CNC1=S,?,-5%,-2%,22,4%,18µM*
COCc1ccc(C(=O)N2CCCC(Nc3ccc(C(C)C)cc3)C2)o1 (configuration not stated),18µM*,6%,4%,-13,-5%,?
CC(=O)c1ccc(NC(=O)C(C)n2nc(-c3ccccc3)c3cc(Cl)ccc32)cc1 (configuration not stated),16µM*,-23%,-28%,·,?,?
O=C1OC(/C(=C\Nc2ccccc2)[N+](=O)[O-])c2ccccc21 (configuration not stated),-13%,?,?,-104*,6%,-6%
CCOC(=O)c1cc(-c2ccc(OC)cc2)n(CCC(=O)Nc2cccc(C)c2C)c1C,?,·,·,·,·,-29%
Cc1cc(N(C)C)cc(C)c1C=O,0%,·,·,·,·,-7%
N#Cc1nc(COc2ccccc2)oc1N1CCN(Cc2ccccc2)CC1,?,-1%,-2%,?,-17%,?
CC(=O)c1cccc(-c2ccnc3c2CC(C(=O)NCC2CC2)O3)c1 (configuration not stated),?,?,?,65,·,23µM*
CN(C)c1ccc(CNS(=O)(=O)c2csc(C(N)=O)c2)cc1,7.3µM*,-1%,0%,39,-18%,23µM*
CC(C)Cn1c2c(c(O)c(C(=O)Nc3nccs3)c1=O)CCCC2,?,4%,?,8,?,16µM*
Cc1cc(NC(=O)CSCC(=O)Nc2nc3ccccc3[nH]2)no1,16%,10%,7%,1,13%,10%
COC1=CC(=O)C(C2CC(=O)c3c(O)cc(O)cc3O2)=CC1=O (configuration not stated),2.6µM*,4%,-3%,-97*,·,3.7µM*
O=C1/C(=C\c2ccc3ccccc3c2)CCCc2ccccc21,?,?,13µM*,6,?,?
C=CCNc1ncnc2c1ncn2[C@H]1CN(Cc2ccc(F)cc2)C[C@@H](CO)O1,?,?,1%,19,·,?
Cc1ccc(C(=O)N(Cc2ccccc2)C(C)(C)C)cc1C,15µM*,3%,-5%,-7,4%,16µM*
CCC(C)NCCOCCOc1ccc(Cl)c2ccccc12 (configuration not stated),18µM*,16µM*,21µM*,-104*,?,9.2µM*
CC(=O)Nc1cccc(-c2csc(Nc3ccccn3)n2)c1,?,?,-25%,-13,?,?
COC(=O)C1=CN(c2ccc3c(c2)OCO3)C(N)=C(C#N)C1c1ccc(-c2ccccc2)cc1 (configuration not stated),6.5µM*,5.2µM*,3.3µM*,68,·,5.8µM*
O=C(Nc1ccnc(-c2cccnc2)n1)c1cccc(Cl)c1Cl,23µM*,1%,1%,-3,-23%,21µM*
Cc1ccc(Nc2c(-c3ccc(C)s3)nc3cccc(C)n23)cc1,13µM*,-18%,-20%,·,·,13µM*
COc1cccc(NC(=O)Cn2c(=O)n(Cc3ccccc3)c(=O)c3c2c2cc(C)ccc2n3C)c1,3.7µM*,·,·,·,·,?
CCOc1ccc(C(=O)CCC(=O)N2CCN(S(=O)(=O)c3cccc(F)c3)CC2)cc1,-9%,2%[9.24 µM],0%,-15,-28%,?
COc1ccc(NC(=O)c2ccco2)cc1NC(=O)c1ccco1,-8%,9%,12%,-3,2%,-20%
SMILES,DT40 TDP1 no CPT,HT1080-NT tox,HT1080 IDH1KD tx,IL-1B inflam inh,ELG1 DNA repair,TDP1 cell CPT
O=C(O)CC(C(=O)O)N1C(=O)/C(=C/C=C/c2ccco2)SC1=S (configuration not stated),-3%,-2%,-2%,7,-2%,-30%
Nc1ccn([C@@H]2O[C@H](CO)[C@@H](O)[C@H]2O)c(=O)n1,-1%,-18%,4%,1,·,2%
CCc1cccc(NC(=O)c2cc3c(=O)n(Cc4ccc(OC)cc4)ccc3nc2C)c1,15µM*,·,·,·,·,?
O=c1c(-c2cc(F)cc(F)c2)nc2cncnc2n1C1CC1,1%,·,·,·,·,1%
COc1ccc(C2=CC(=O)CC(c3ccc(OC)cc3)C2)cc1 (configuration not stated),?,-15%,7%,-24,4%,8%
CCCn1c(SCC(=O)NC2CCCC2)nc2c1c(=O)n(C)c(=O)n2C,-14%,-2%,1%,7,4%,-8%
COc1ccccc1NS(=O)(=O)c1cc(NC(=O)c2[nH]c(C)c(C(C)=O)c2C)ccc1N1CCOCC1,2.9µM*,-27%,-18%,82,?,7.3µM*
CNC(=O)COC(=O)/C=C/c1cn(-c2ccccc2)nc1-c1ccc2c(c1)OCCO2,2%,0%,6%,0,?,9%
COc1cc(C(=O)NCC(c2ccc3c(c2)OCO3)N2CCN(C)CC2)cc(OC)c1OC (configuration not stated),-11%,·,·,·,·,0%
CCN(c1ccc(OC)cc1)S(=O)(=O)N1CCCC(C(=O)NCc2ccc(OC(C)C)cc2)C1 (configuration not stated),15µM*,0%,0%,16,·,21µM*
